Laboratory results as given in PubChem BioAssay AID1159580 (chemical genetic matrix, 2015).
The whole screen tested about 5,500 compounds, of which about 2,000 (36%) were called active. Roughly 18% stayed inconclusive and do not appear here. Rule as the data show it: active = normalized growth mostly below about 0.91 (no sharp cut-off); inconclusive = no clear call, values can overlap the other calls; inactive = mostly above about 0.92. The list shows a part of the results.

Assay: chemical genetic growth profiling, strain panel (AID 1159580);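 also: tested at 20 µM; growth read once vehicle control cultures reached saturation at 30 °C; 1 = growth at the plate median or of vehicle wells; lower values mean less growth of the strain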
Conditions: growth OD

Measured: normalized growth

N#CC(C#N)=Cc1ccc(-c2cc(C(F)(F)F)ccc2Cl)o1
inactive: S. cerevisiae deletion strains, locus YAL013W, strain DEP1, stronger effect = lower value 1.01 | S. cerevisiae deletion strains, locus YBR229C, strain ROT2, stronger effect = lower value 1.01 | S. cerevisiae deletion strains, locus YDL101C, strain DUN1, stronger effect = lower value 1.03 | S. cerevisiae deletion strains, locus YDR150W, strain NUM1, stronger effect = lower value 0.993 | S. cerevisiae deletion strains, locus YEL061C, strain CIN8, stronger effect = lower value 0.997 | S. cerevisiae deletion strains, locus YGR078C, strain PAC10, stronger effect = lower value 1.01 | S. cerevisiae deletion strains, locus YHR030C, strain SLT2, stronger effect = lower value 0.819 | S. cerevisiae deletion strains, locus YHR087W, strain rtc3, stronger effect = lower value 1.02 | S. cerevisiae deletion strains, locus YJL187C, strain SWE1, stronger effect = lower value 0.997 | S. cerevisiae deletion strains, locus YJR043C, strain POL32, stronger effect = lower value 0.989 | S. cerevisiae deletion strains, locus YJR075W, strain HOC1, stronger effect = lower value 0.987 | S. cerevisiae deletion strains, locus YLR039C, strain RIC1, stronger effect = lower value 0.844 | S. cerevisiae deletion strains, locus YLR058C, strain SHM2 (second series), stronger effect = lower value 0.99 | S. cerevisiae deletion strains, locus YLR085C, strain ARP6, stronger effect = lower value 0.797 | S. cerevisiae deletion strains, locus YLR262C, strain YPT6, stronger effect = lower value 0.913 | S. cerevisiae deletion strains, locus YML094W, strain GIM5, stronger effect = lower value 1.08 | S. cerevisiae deletion strains, locus YMR219W, strain ESC1, stronger effect = lower value 0.996 | S. cerevisiae deletion strains, locus YMR263W, strain SAP30, stronger effect = lower value 0.97 | S. cerevisiae deletion strains, locus YMR307W, strain GAS1, stronger effect = lower value 0.786 | S. cerevisiae deletion strains, locus YNL153C, strain GIM3, stronger effect = lower value 1.02 | S. cerevisiae deletion strains, locus YNL298W, strain CLA4 (second series), stronger effect = lower value 0.923 | S. cerevisiae deletion strains, locus YNL322C, strain KRE1, stronger effect = lower value 0.986 | S. cerevisiae deletion strains, locus YNR030W, strain Alg12, stronger effect = lower value 0.962 | S. cerevisiae deletion strains, locus YPL055C, strain LGE1, stronger effect = lower value 1.01 | S. cerevisiae deletion strains, locus YPL241C, strain CIN2, stronger effect = lower value 0.899 | S. cerevisiae deletion strains, locus YPR135W, strain CTF4, stronger effect = lower value 0.944 | S. cerevisiae strains, strain wild type, stronger effect = lower value 0.959
